Experimental data: PubChem BioAssay (Tox21)
Unmarked numbers belong to inactive results. Calls of active or inactive are those of the source. Calls follow the shape of the dose curve; as a rule, active = well fitted curve in the direction sought with a large enough effect in the repeat runs; inconclusive = weak or mixed curves; inactive = flat fitted curve, though single readings scatter.

test: qHTS assay to test for compound auto fluorescence at 590 nm (red) in HepG2 cell free culture (AID 720684); conditions: cell-free medium autofluorescence, red 540/590 nm; series mostly up to 91.3 µM; fluorescence, % of Rose Bengal: at the top concentration
Source text: U.S. Tox21 Program National Center for Advancing Translational Sciences [NCATS] NIH Chemical Genomics Center [NCGC] U.S. Environmental Protection Agency [EPA] National Institutes of Environmental Health Sciences [NIEHS] National Toxicology Program [NTP] U.S. Food and Drug Administration [FDA] Tox21 Assay Overview: Compound auto fluorescence often interferes with screening of the compound library against various biological targets and signaling pathways. Some of these compounds may have fluorophoric properties. Such properties may interfere with the assay outputs resulting in false positives and/or negatives. To decrease such complications and ensure the compound activities are relevant in terms of biological response, the Tox21 10K compound library was screened for auto fluorescence. From the fluorophores used as reporter signals in our screening assays, the auto fluorescence equivalencies of compounds against three fluorophores have been evaluated: Triamterene, Fluorescein and Rose Bengal sodium for blue, green and red fluorescence, respectively. The fluorescence intensities were measured using Excitation/Emission wavelengths at 405/460nm, 485/535nm and 540/590nm for blue, green and red labels, respectively. This assay includes the red fluorescence data.
Tox21 Assay Protocol Summary: 5 uL of culture medium (MEM containing 10% FBS) per well was dispensed into black wall/clear bottom 1536-well plates using a Multidrop Combi Dispenser (ThermoFisher Scientific, Waltham, MA). After 23 nL compound or DMSO vehicle was transferred into assay plate by a pintool work station (Kalypsys, San Diego, CA), fluorescence intensities in the assay plates were measured by an Envision (PerkinElmer, Shelton, CT) plate reader using three labels for measuring blue, green and red fluorescence at […] 460, 535 and 590nm respectively.
% is scaled to controls: 0 for no effect and ±100 for the full control effect.

Structure (SMILES)	fluorescence, % of Rose Bengal	outcome
C[C@@H]1C[C@H]2[C@@H]3C[C@H](F)C4=CC(=O)C(Cl)=C[C@]4(C)[C@@]3(F)[C@@H](O)C[C@]2(C)[C@@]1(O)C(=O)CO	-0.0203% [at 46 µM]	
CCCCN(CCC(=O)OCC)C(C)=O	0.034%	
CN1CC(=O)N/C1=N/C(=O)Nc1cccc(Cl)c1		inactive
c1ccc(CCc2ccccc2)cc1	-0.11%	
CC(N)C12CC3CC(CC(C3)C1)C2 (stereo not given)	-0.242% [at 46 µM]	
C[C@H]1[C@H](NC(=O)/C(=N/OC(C)(C)C(=O)O)c2csc(N)n2)C(=O)N1S(=O)(=O)O (stereo in doubt)	0.467% [at 18.6 µM]	
CC(COc1ccccc1)NN (stereo not given)	0.0188% [at 46 µM]	
CC[N+](C)(CC)CCOC(=O)C1c2ccccc2Oc2ccccc21	0.0313% [at 46 µM]	
CCNS(=O)(=O)c1ccc(C)cc1	0.0083% [at 95.7 µM]	
C[N+](C)(C)CCCCCCCCCC[N+](C)(C)C	-0.306% [at 46 µM]	
Cc1ccc(C(=O)c2ccccc2)cc1	-0.218%	
C1CCC2(CCCCO2)OC1	0.257%	
CCCCCC(C)N (stereo not given)	-0.116% [at 46 µM]	
CC[N+](CC)(CC)CCOc1cccc(OCC[N+](CC)(CC)CC)c1OCC[N+](CC)(CC)CC	0.0601% [at 46 µM]	
Cc1ccc(C(=O)Nc2ccc(S(=O)(=O)O)c3cc(S(=O)(=O)O)cc(S(=O)(=O)O)c23)cc1NC(=O)c1cccc(NC(=O)Nc2cccc(C(=O)Nc3cc(C(=O)Nc4ccc(S(=O)(=O)O)c5cc(S(=O)(=O)O)cc(S(=O)(=O)O)c45)ccc3C)c2)c1	0.0055% [at 46 µM]	
COc1cc(C(=O)NCc2ccc(OCCN(C)C)cc2)cc(OC)c1OC	-0.58% [at 18.6 µM]	
NC(CCC(=O)O)C(=O)O (stereo not given)	0.212%	
CC12CCC(C(=O)C1=O)C2(C)C (stereo not given)	-0.0756% [at 95.7 µM]	
CCCCc1ccc2c(n1)[C@@H](c1ccc(OC)cc1C[C@H](C)C(=O)O)[C@H](C(=O)O)[C@H]2c1ccc2c(c1)OCO2	0.0444%	
NC(=O)N[C@@H](CCC(=O)O)C(=O)O	-0.0153% [at 46 µM]	

Structure (SMILES)	fluorescence, % of Rose Bengal	outcome
CC(C)C[C@@H](N)C(=O)O	-0.0892% [at 46 µM]	
CC1(C)[C@@H]2CC[C@@]1(C)[C@H](O)C2	0.0676%	
CC(C)(C)OC(=O)c1cccc(N)c1	0.184% [at 95.7 µM]	
CC1CCC(CO)CC1 (stereo not given)	0.0093% [at 95.7 µM]	
Cc1nc2ccc(CN(C)c3ccc(C(=O)N[C@@H](CCC(=O)O)C(=O)O)s3)cc2c(=O)[nH]1		inactive
CO[Si](C)(OC)c1ccccc1	0.0134%	
CCCO[Si](OCCC)(OCCC)OCCC	0.117%	
[Ca+2]	0.118%	
CC(C)(C)C(=O)c1ccccc1	0.0386%	
Cc1cc(C)c(N=Nc2c(O)c(S(=O)(=O)O)cc3cc(S(=O)(=O)O)ccc23)cc1C	0.0175% [at 9.17 µM]	
CCOc1ccccc1OCC	0.0214%	
CCN1C=CN(C)C1C (stereo not given)	-0.0479%	
CCC(=O)OCc1ccccc1	0.0275%	
Clc1cc(Cl)cc(Cl)c1	0.0078%	
CCCC(C)C(=O)OCC (stereo not given)	0.0095%	
CC(=O)c1ccc2ccccc2c1	0.037%	
O=C(O)c1cn(C2CC2)c2cc(N3CCNCC3)c(F)cc2c1=O	0.543% [at 18.6 µM]	
C=C(C)C(=O)OCCOCCOCCOCCOC(=O)C(=C)C	0.0101%	
C[N+]1(C)CCCC(OC(=O)C(O)(c2ccccc2)c2ccccc2)C1 (stereo not given)	-0.11% [at 18.6 µM]	
COCCOC[C@H](CC1(C(=O)NC2CCC(C(=O)O)CC2)CCCC1)C(=O)Oc1ccc2c(c1)CCC2 (stereo not given in full)	0.0421%	
